# According to ChEMBL document CHEMBL3433997, “St. Jude Leishmania screening dataset” (2016):
# Molecular target: Glucose transporter (Leishmania mexicana) (UniProt O61059)
# Assay: ST_JUDE_LEISH: Cytotoxicity at 2uM final concentration against transgenic Leishmania Mexicana promastigotes LmGT2 that are glucose transport deficient and complemented with the L. Mexicana glucose transporter 2. Activity is measured by DNA content using SYBR green in vitro
# Type: functional
row,Compound,inhibition [%]
1,COc1cc(Nc2ccnc3ccc(C(C)(C)C)cc23)cc(OC)c1OC,1.66
2,COc1ccc2nccc(NCC3(O)CCC(NCc4ccc5c(n4)NC(=O)CS5)CC3)c2n1 (stereo not given),4.28
3,C[C@H](Cc1ccc(CCc2ccc(C[C@@H](C)NC[C@H](O)c3cccc(Cl)c3)cc2)cc1)NC[C@H](O)c1cccc(Cl)c1,58.5
4,Clc1cccc(C=NNc2nc(=Nc3ccccc3)[nH]c(=Nc3ccccc3)[nH]2)c1,3.05
5,CN(C)c1ccc(C=C2SC(=N)N(c3nccs3)C2=O)cc1,4.86
6,CCN(CC)CCCC(C)Nc1c2ccccc2nc2ccc3ccccc3c12 (stereo not given),2.22
7,CCS[C@@H]1O[C@H](COC(=O)c2ccccc2)[C@H](OC(=O)c2ccccc2)[C@H](OC(=O)c2ccccc2)[C@H]1OC(=O)c1ccccc1,2.02
8,COc1ccc(-c2ccc(CNC(=O)c3ccc(C#N)cc3)c(F)c2)cc1CN1CCCN(C)CC1,-3.44
9,CN1CCN(c2ccc(Nc3ncc([N+](=O)[O-])c(Nc4ccccc4O)n3)cc2)CC1,1.84
10,CN(C)C(=O)c1cc(CNCc2ccccc2)ccc1-c1cccc(CNCc2ccc(-c3ccccc3)cc2)c1,3.02
11,Nc1nccc2ccc(-c3ccc(Oc4ccccc4)cc3)cc12,12.2
12,Clc1cnc2ccc3c(c2c1CCN1CCC(NCc2cc4c(cn2)OCCO4)CC1)OCCO3,14.9
13,N#Cc1ccccc1Sc1ccccc1C(=O)Nc1ccc2ccccc2n1,7.12
14,CCOc1cc(Cl)c(C(C)NC(=O)c2ccccc2)cc1OCC (stereo not given),3.01
15,Fc1ccc2[nH]c(-c3cccc(-c4cccc(CN5CCN(c6cnccn6)CC5)c4)c3)nc2c1,4.27
16,c1cc(CN2CCN(c3ccncc3)CC2)cc(-c2cccc(-c3nc4ccccc4[nH]3)c2)c1,1.32
17,O=c1cc(N2CCCNCC2)c(Cl)nn1Cc1ccc(NS(=O)(=O)c2ccc(Oc3ccccc3)cc2)cc1,8.55
18,N#Cc1ccc(N2CCN(Cc3ccc(-c4ccc(-c5nc6cc(F)ccc6[nH]5)s4)cc3)CC2)nc1,4.78
19,Fc1ccc(Nc2ccnc3cc(-c4ccc(CN5CCOCC5)o4)ccc23)c(Cl)c1,7.49
20,COc1ccc(CNC(=O)NC2CCN(c3ccnc(Nc4ccc(OC)cc4)n3)C2)cc1 (stereo not given),1.82

row,Compound,inhibition [%]
1,Cc1cc(=O)oc2c1ccc1oc(C(O)c3ccc(Cl)cc3)c(C)c12 (stereo not given),-1.6
2,COC[C@H]1CCCN1Cc1ccc(-c2ccc(-c3nc4ccccc4[nH]3)s2)cc1,1.25
3,CCOc1cc(C(=O)NCc2cc(Cl)cc(Cl)c2)ccc1-c1nc2cc(Cl)ccc2[nH]1,1.11
4,Cc1noc(C)c1C(=O)N1CCc2cc3nccc(N4CCN5CCC[C@H]5C4)c3cc21,-0.53
5,CN1CCN(CCc2ccc3nc(-c4csc(Cc5cc(Cl)ccc5OCc5ccccc5)n4)[nH]c3c2)CC1,-1.4
6,Cc1cccc2nc(-c3ccc(-c4ccc(NC(=O)Nc5ccsc5)cc4)cc3)[nH]c12,-0.35
7,CCOC(=O)c1cc(Cl)ccc1OCCCON1C(=N)N=C(N)NC1(C)C,3.08
8,CC(C)(CNC(=O)C1CCN(CC2CCCCC2)CC1)c1nc(-c2ccc(Cl)c(O)c2)c(-c2ccncc2)[nH]1,2.71
9,CCCCNC(=O)C(C)NC(=O)c1ccc(O)c(-c2ccc(Cl)c(Cl)c2)c1 (stereo not given),0.05
10,O=C(NCC1CCC(C(=O)NCc2cccc(C(F)(F)F)c2)CC1)c1ccc(O)c(-c2ccc(Cl)c(Cl)c2)c1 (stereo not given),2.98
11,O=C(NC1CCN(CCCOc2ccnc3cc(Cl)ccc23)C1)c1ccc(Br)cc1 (stereo not given),7.14
12,CCCCCC(NCCCC)c1ccc(OCCOc2ccc(C(CCCCC)NCCCC)cc2)cc1 (stereo not given),85.3
13,N#CCc1ccc(Nc2nccc(Nc3ccc(Oc4ccccc4)cc3)n2)cc1,1.09
14,COc1ccc2c(NN=Cc3cccc(F)c3)ccnc2c1,4.14
15,C#CCNC(=O)c1ccc(-c2ccnc(Nc3cccc(CCCN4CCOCC4)c3)n2)s1,27.2
16,CCCNC(=O)c1cncc(-c2ccc(CNC3Cc4ccccc4C3)cc2)c1,-1.1
17,c1ccc2[nH]c(-c3ccc(-c4ccc(CNC5CC5)cc4)s3)nc2c1,-2.14
18,Cc1cc(Cl)ccc1NC(=O)NCCCCCN1CCC(c2c[nH]c3ccccc23)CC1,10.4
19,COc1ccc(-c2nc3cc4ccccc4nc3[nH]2)c(OCC(O)CNC(C)C)c1 (stereo not given),1.21
20,COc1ccc(NC(=O)[C@H](Cc2ccccc2)Nc2cc(C)nc(NCCc3ccccn3)n2)cc1,-0.86
